# Assay results: the supplement of paper PMC12636033
# ± gives the standard deviation of the averaged measurements. The full ranking holds about 33,000 sequences; the median of “E-score (rank enrichment, -0.5 to 0.5)” is about -0.0028, and the highest 2% start at about 0.23. The sample holds the highest values, similar sequences and a random draw of the others, so the mix is not that of the screen.
# Test system: 2Sb-muMax20 (muMax20 with two 1,3-bis(methyl)benzene Cys staples, A13C/A17C and Q88C/A92C, C-terminal Lys)
# Assay: PBM 8-mer E-score (E-score (rank enrichment, -0.5 to 0.5)); higher = stronger preferential binding
# Method: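 Protein binding microarray (universal PBM chip covering all 10-mers in fixed probe flanks) with chemically synthesized human Max(13-93) bHLH-LZ analogs (not full-length Max) bearing noncanonical residues (hArg, Tha, Aib, Nle at 65) and aromatic Cys staples. Read-out per 8-mer (and its reverse complement): E-score (rank-based enrichment, -0.5 to 0.5) and Z-score of median probe intensity.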
row,Sequence,PBM 8-mer E-score
1,AAAAATAT,0.16 ± 0.01
2,TACCGAGA,-0.0899 ± 0.043
3,AACACAAG,0.141 ± 0.016
4,ACACGTGT,0.396 ± 0.015
5,GCAATTCC,-0.0345 ± 0.025
6,AGGGGCTA,0.198 ± 0.055
7,AGCCGCGG,-0.23908 ± 0.00016
8,ACCCACGA,0.0473 ± 0.015
9,ATACATTC,0.32 ± 0.023
10,TAGCTTCA,0.122 ± 0.05
11,AAGGGGCG,0.0188 ± 0.025
12,AGGAATGA,0.00801 ± 0.012
13,CAACCCAA,-0.0401 ± 0.029
14,CTATGAAA,0.122 ± 0.039
15,TATTGGAA,0.0585 ± 0.0063
16,AGGGGTTA,0.135 ± 0.04
17,ATCTTACA,0.075 ± 0.012
18,AAGTATAA,0.196 ± 0.052
19,ATTATACC,0.237 ± 0.011
20,TGGAATAA,0.0314 ± 0.022
21,CCTTTTGC,-0.0513 ± 0.057
22,ATTCTTTG,0.0288 ± 0.029
23,CATCGTAC,-0.0597 ± 0.0024
24,ATTATACA,0.0477 ± 0.0088
25,GTTGGGGA,0.166 ± 0.092

row,Sequence,PBM 8-mer E-score
1,TCACGTGA,0.439 ± 0.033
2,CCCCTTCC,-0.0525 ± 0.1
3,AAATCCGA,0.0186 ± 0.034
4,ATTTGGGC,0.102 ± 0.069
5,AATAATTA,0.269 ± 0.06
6,ATAACTAA,0.112 ± 0.031
7,CCCCCATA,0.0403 ± 0.02
8,ACCTCGAC,-0.178 ± 0.084
9,ACCCTCTG,-0.181 ± 0.025
10,CGCTGTTC,-0.0947 ± 0.036
11,GATGCGAC,0.0229 ± 0.095
12,CGCTATTA,-0.0606 ± 0.018
13,GCGTAAAC,0.0507 ± 0.016
14,ATTACTAC,0.296 ± 0.011
15,CCTCCGTC,0.0056 ± 0.021
16,CGTATACG,0.341 ± 0.027
17,ACACAAGA,0.0809 ± 0.01
18,GGAAACAA,0.133 ± 0.078
19,GAACGATA,0.0756 ± 0.039
20,ACAACAAG,0.259 ± 0.0048
21,ATAGGGGA,0.18 ± 0.0034
22,ACATATGG,0.15 ± 0.036
23,GAAAACGA,-0.0116 ± 0.016
24,CCAACGCG,-0.0237 ± 0.021
25,ACGCCCCT,0.109 ± 0.11

row,Sequence,PBM 8-mer E-score
1,AGTAATAG,0.255 ± 0.043
2,ATATAAGA,0.249 ± 0.011
3,CGTTCTAA,0.032 ± 0.071
4,AATTAAGA,0.216 ± 0.038
5,AATTAAAG,0.133 ± 0.025
6,ACAGTGAT,0.142 ± 0.065
7,ACAACCAG,0.144 ± 0.037
8,AAAATGCA,0.127 ± 0.02
9,CGATAGAA,0.0743 ± 0.02
10,GTCGTAAC,0.00633 ± 0.033
11,ACGGCAGC,-0.302 ± 0.045
12,ATATTCAC,0.193 ± 0.047
13,CCTGTATA,0.109 ± 0.011
14,TACGTGGA,0.0786 ± 0.0068
15,CGGACTAG,-0.0898 ± 0.0032
16,CCTTGTTC,-0.00956 ± 0.048
17,ACATGTCG,0.166 ± 0.058
18,CCCAATTA,0.221 ± 0.021
19,AGGGTCTC,-0.0134 ± 0.094
20,ACTCCCCG,0.168 ± 0.015
21,CCAACGAA,-0.0751 ± 0.0019
22,CAATTATA,0.115 ± 0.045
23,AAAATCCA,0.232 ± 0.0091
24,ACATGCAT,0.363 ± 0.013
25,CTCAATTA,0.0698 ± 0.043

row,Sequence,PBM 8-mer E-score
1,CTGGGATA,-0.0992 ± 0.038
2,GCCGCCCC,0.0256 ± 0.14
3,GCATAATA,0.195 ± 0.083
4,GCGCGCGA,0.0594 ± 0.082
5,ACTCCCCC,-0.192 ± 0.053
6,ACAGAAAA,0.083 ± 0.044
7,ACCGTAGC,-0.0428 ± 0.011
8,CTAGGGTA,-0.0583 ± 0.021
9,ATAGTTAG,0.136 ± 0.038
10,ACTTACTA,0.258 ± 0.042
11,CGGTGGGA,0.00626 ± 0.078
12,CTCCACTA,0.0307 ± 0.041
13,AGACGTGA,0.0177 ± 0.032
14,GGGCGGAA,0.111 ± 0.07
15,AGTCAATA,0.09 ± 0.0033
16,ACGGAACT,-0.0318 ± 0.08
17,CCTACTAG,0.0815 ± 0.034
18,ATGATACC,0.127 ± 0.024
19,AGAAACAT,0.0919 ± 0.038
20,ACCTTCAC,0.016 ± 0.0064
21,ATTATAAT,0.141 ± 0.034
22,GCCCTCAA,0.0476 ± 0.024
23,AATACGCA,0.251 ± 0.0039
24,GGGATCCA,-0.0748 ± 0.046
25,ACCACCCA,0.073 ± 0.062

row,Sequence,PBM 8-mer E-score
1,CGTGGAAC,-0.0767 ± 0.0022
2,AGTAAGTG,0.2306 ± 0.0021
3,GCGACATA,-0.0543 ± 0.01
4,CCACGTGA,0.377 ± 0.034
5,CGAATTAA,0.00973 ± 0.029
6,ATAAATAC,0.288 ± 0.028
7,ACAGCAAA,0.0417 ± 0.047
8,CGATATAG,0.00229 ± 0.039
9,CATGTACG,0.311 ± 0.024
10,AACAAACC,0.0286 ± 0.068
11,CCGTATAC,0.0522 ± 0.032
12,GGCTTCAC,-0.204 ± 0.1
13,GGTGGGCA,0.262 ± 0.0056
14,TGAATTAA,0.255 ± 0.0052
15,CGTAATTA,0.202 ± 0.046
16,AACGTGTA,0.0661 ± 0.014
17,CTGTTTTA,0.24 ± 0.013
18,CCTGACCC,-0.146 ± 0.077
19,ACAATACT,0.098 ± 0.011
20,AATAGCAT,0.262 ± 0.023
21,AGTATCTA,0.329 ± 0.0077
22,GCGTGCAC,0.164 ± 0.039
23,CGGGGATA,0.0352 ± 0.012
24,GAACTAGA,0.067 ± 0.017
25,ACGTCAAA,0.148 ± 0.052

row,Sequence,PBM 8-mer E-score
1,CGCTGTAA,-0.00707 ± 0.013
2,AGTGGGAG,-0.0115 ± 0.017
3,CGGATTCC,-0.0954 ± 0.031
4,GAGCAATC,-0.0835 ± 0.0098
5,AGCCAACC,0.106 ± 0.0086
6,CCGCTGGC,-0.26 ± 0.0032
7,AAATTATG,0.168 ± 0.0019
8,GATCAACA,-0.139 ± 0.023
9,GATTGTAC,0.051 ± 0.031
10,GCCCCAAC,0.315 ± 0.0087
11,TATCCAAA,0.103 ± 0.028
12,ATAGGGAA,0.0733 ± 0.043
13,ATAATCAA,0.0744 ± 0.015
14,ACCCCAGC,0.162 ± 0.054
15,CTGCATTC,0.0548 ± 0.014
16,CTGCATAC,0.0495 ± 0.019
17,CACGTGCC,0.377 ± 0.015
18,GTATATAC,0.296 ± 0.039
19,CAGGAATA,-0.0263 ± 0.13
20,AGGGGGTG,-0.116 ± 0.099
21,AATTGTAA,0.165 ± 0.011
22,AGCGAGGA,-0.0458 ± 0.014
23,ACATGTAT,0.267 ± 0.0098
24,ATGTAATA,0.236 ± 0.065
25,CAACATGC,-0.00139 ± 0.11

row,Sequence,PBM 8-mer E-score
1,CATAGCTA,0.17 ± 0.065
2,GAATATTA,0.238 ± 0.066
3,CATACAAC,0.254 ± 0.0055
4,GACGTGGC,-0.00165 ± 0.017
5,GGTATAGA,0.0611 ± 0.0045
6,GTCGATTA,-0.0254 ± 0.015
7,GGGACCGA,-0.24 ± 0.04
8,AGGAGGGA,-0.0776 ± 0.0034
9,CCTACCCC,0.248 ± 0.062
10,AGTAATAC,-0.0436 ± 0.038
11,GAATACAA,0.164 ± 0.0018
12,AATGCATA,0.155 ± 0.01
13,GCTAGGTA,-0.0432 ± 0.18
14,ATTGGGGA,0.244 ± 0.0088
15,CTCTAGTA,0.103 ± 0.0078
16,CCTAAAGC,0.0284 ± 0.038
17,ATGTTGAC,0.0701 ± 0.026
18,ACTTTGCG,0.0825 ± 0.063
19,GCAGCCAA,-0.0475 ± 0.046
20,AAGGTCCT,-0.112 ± 0.078
21,CGGCGCAA,-0.0906 ± 0.015
22,ACGTGGCT,0.291 ± 0.048
23,CACCTGCG,-0.168 ± 0.017
24,AAAAGCCA,0.0803 ± 0.036
25,ATTACACG,0.0209 ± 0.026

row,Sequence,PBM 8-mer E-score
1,GTGGAGCA,-0.0959 ± 0.032
2,AGCGAAGA,-0.0699 ± 0.084
3,AATATATT,0.24 ± 0.054
4,AACATTAC,0.17 ± 0.015
5,CTATATAA,0.0927 ± 0.03
6,AAACCTAC,0.279 ± 0.06
7,ATCATGAT,0.267 ± 0.045
8,GGCGGGGA,0.403 ± 0.025
9,CTAATTAA,0.0454 ± 0.045
10,CCTAGAGC,-0.0448 ± 0.0096
11,AATTAAAT,0.235 ± 0.011
12,ATATTGAA,0.0093 ± 0.059
13,CCCACCCC,0.307 ± 0.058
14,AGAAACAC,0.0175 ± 0.091
15,AGTTAGAA,0.0284 ± 0.083
16,CTAATAGA,0.12 ± 0.054
17,ACGGACTG,-0.167 ± 0.011
18,ATAAGCTG,0.0487 ± 0.092
19,TGAAGAAA,-0.0313 ± 0.065
20,AAGTCAGC,-0.0311 ± 0.05
21,CGAATGCA,0.248 ± 0.035
22,CATGTTCA,0.151 ± 0.025
23,ACGCGCGT,0.3355 ± 0.0029
24,ACGTGCAT,0.199 ± 0.0073
25,CCTCGACG,-0.141 ± 0.026

row,Sequence,PBM 8-mer E-score
1,CCTTTTTC,0.0688 ± 0.1
2,ATAACTTG,0.253 ± 0.032
3,CTGATTAA,0.0112 ± 0.038
4,GCCCCACA,0.156 ± 0.1
5,TAACGTGA,-0.0146 ± 0.035
6,CCGATGCC,-0.029 ± 0.062
7,ACGTATGC,0.238 ± 0.066
8,AAAGGCGA,0.17 ± 0.0091
9,AGCAGATC,-0.143 ± 0.068
10,GTTGGGTA,0.1494 ± 0.00044
11,CATGAGCG,-0.0614 ± 0.0046
12,CTCAAGTC,0.0478 ± 0.02
13,ATCTCGAC,-0.0985 ± 0.011
14,AGTATACA,0.135 ± 0.025
15,CGTTTAAC,0.0567 ± 0.0093
16,CATGATTC,0.0849 ± 0.046
17,ACGGGAAT,-0.08 ± 0.016
18,AGTTTATA,0.235 ± 0.044
19,TATAGCGA,0.0513 ± 0.037
20,ATATTTTA,0.238 ± 0.0056
